Bioassay records as filed in PubChem BioAssay.
Mito fusion act – mitochondrial division inhibition or fusion activation. S. cerevisiae fusion-defective mutant growth rescue, CellTiterGlo 48 h. Potency, µM (top dose mostly 46.1 µM), for the others: top-dose growth rescue (activation), most hits filed as activators. 0.23% of 320,000 active. AID 485298; note: % of control where 0% means no effect; nearly all actives have a fitted effect of over 45% in size
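Temperature-sensitive fusion-defective S. cerevisiae (e.g. fzo1-1, mgm1-5) were grown with compound in YPEG medium (3% ethanol, 3% glycerol) for 48 hours at 37C. Growth rescue was measured as viability by CellTiterGlo luminescence after 10 minutes at ambient.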
Abeta rescue – compounds reversing amyloid beta toxicity in yeast; yeast expressing A-beta42, growth rescue, OD600, 48 h; response scale: 0% DMSO, 100% iron-clioquinol control; Potency, µM (series often up to 46.1 µM), hits mostly activators; 0.063% of 410,000 active; note: nearly all actives have a fitted effect of over 55% in size
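Yeast growth medium received pinned compounds, then yeast cells expressing toxic A-beta were added; plates incubated at 30 C for 48 hr. Growth read as absorbance at 600 nm, normalized to DMSO and equimolar FeCl3 plus clioquinol controls.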
TDP-43 yeast inh – inhibitors of TDP-43 toxicity in yeast; Potency, µM (doses to about 46.1 µM), inactives show at the highest dose growth rescue (activation), hits mostly activators; 1.8% of 410,000 active; TDP-43 expressing yeast growth rescue, BacTiter-Glo, 24 h; note: % of control where 0% means no effect; nearly all actives have a fitted effect of over 50% in size
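Readout is BacTiter-Glo luminescence of cell growth, so inhibitors register as activators. TDP-43-expressing yeast at OD600=0.02 in galactose medium, after raffinose pregrowth to mid-log, were incubated with compound for 24 hr at 30 deg C.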
FUS yeast rescue – suppressors of FUS proteinopathy in yeast; 0.24% of 390,000 active; Potency, µM (highest dose often 76.6 µM), hits mostly activators; S. cerevisiae FUS-expressing, growth rescue, OD600, 24 h; AID 1347120;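 note: plate controls were DMSO vehicle for no effect and reference control for full effect; nearly all actives have a fitted effect of over 55% in size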
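Yeast FUS proteinopathy model; galactose-induced FUS (2%), starting OD 0.005. Cpds in dilution series, 24hr, 30C, 99% humidity. Abs 600 nm growth. Pos ctrl CP55940 (top 92uM final); neg ctrl DMSO.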
aSyn yeast inh – alpha-synuclein toxicity inhibition in yeast. Yeast expressing alpha-synuclein, growth rescue, BacTiter-Glo, 24 h. Potency, µM (titrated, usually from 46.1 µM), for the others: top-dose growth rescue (activation), actives largely listed as activators. 0.14% of 370,000 active. AID 652106; note: % of control where 0% means no effect; nearly all actives have a fitted effect of over 65% in size
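Galactose-induced alpha-syn yeast (OD600=0.02, raffinose-pregrown) + pinned cpd, 24 hr, 30 deg C; growth by BacTiter-Glo luminescence. Growth restoration scores as activation.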
Active calls of the source: *; i = inactive; u = inconclusive; x = not tested or not shown. Only some compounds are listed: those with a hit (about 2.2% of all), similar ones and a draw of the others. Calls come from the whole dose curve; as a rule, active = well fitted curve in the direction sought with a large enough effect; inconclusive = small, poorly fitted or top-dose-only effect, or another doubt; inactive = no such curve, though single readings can be large; an effect the other way counts as inactive or inconclusive. Potency is the fitted concentration of half-maximal effect.

SMILES	Mito fusion act	Abeta rescue	TDP-43 yeast inh	FUS yeast rescue	aSyn yeast inh
O=CNc1cc(-c2ccccc2)cn2c(-c3ccc(F)c(Cl)c3)cnc12	x	i	u	i	-13%
COc1ccc(-c2nsc(SCC(=O)Nc3cc(C)on3)n2)cc1	-5%	i	10%	i	-8%
COc1ccc(NS(=O)(=O)c2ccc3[nH]c4c(c3c2)CCCC4)cc1Cl	x	i	0%	u	x
COc1cc(C(=O)Nc2ccc(NC(=O)c3ccccc3Cl)nc2)cc(OC)c1OC	-4%	i	-8%	i	1%
CCSc1nc(N)nc(-c2cccs2)c1C#N	-2%	i	22µM*	i	-18%
CCCCNC(=O)O[C@H]1CC[C@@]23CCCN2C(=O)CCC[C@H]3C1	x	x	x	i	x
Cc1ccc(C(=O)OC(C)C(=O)Nc2ccc(S(N)(=O)=O)cc2)cc1S(=O)(=O)N1CCOCC1 (stereo not drawn)	-2%	i	-23%	i	2%
CC(C)C(=O)NC(=S)/C=C1/N(C)c2ccccc2C1(C)C	-5%	u	35µM*	i	-2%
COc1ccc([C@H]2CC(=O)C=C(c3cccc(Br)c3)C2)cc1	u	i	22µM*	i	u
CC[C@H](C)[C@H]1O[C@]2(CC[C@@H]1C)C[C@@H]1C[C@@H](CC=C(C)[C@@H](O[C@H]3C[C@H](OC)[C@@H](O[C@H]4C[C@H](OC)[C@@H](O)[C@H](C)O4)[C@H](C)O3)[C@@H](C)C=CC=C3CO[C@@H]4[C@H](O)C(C)=C[C@@H](C(=O)O1)[C@]34O)O2	x	i	10%	7.1µM*	25%
O=C1CSC(=S)N1c1cccc(Br)c1	23%	i	14µM*	i	1%
O=C(CN1CCN(c2nc(-c3ccccc3)cs2)CC1)NNC(=O)c1ccc(Br)cc1	-1%	i	-26%	i	0%
CCCCN(CC)c1nc(-c2ccncc2)nc2ccccc12	18µM*	i	u	i	10%
S=C(c1ccc(-c2cc(Cl)ccc2Cl)o1)N1CCCCC1	-1%	i	12%	x	-19%
S=C(NCCSCc1ccc(Cl)cc1Cl)Nc1ccccc1	-16%	i	16µM*	i	6%
O=S(=O)(NCc1ccc(F)cc1)c1ccc(Br)cc1Br	17%	i	22µM*	i	20µM*
Cn1c(=O)c2[nH]c(N=NN3CCCCC3)nc2n(C)c1=O	x	i	-13%	i	-11%
Cc1ccc(C(=O)N/C(=C/c2ccco2)C(=O)Nc2cccc(C)c2)cc1	5%	i	5%	32µM*	9%
Cc1ccc(C(=O)Nc2ccc(S(=O)(=O)NC3=NCCCCC3)cc2)c(C)c1	-2%	i	-8%	i	0%
O=C(COc1ccccc1Cl)NC(=S)Nc1ccccc1N1CCCC1	-17%	u	16µM*	i	6%
N#CN1CCC(NS(=O)(=O)c2cccc(C(F)(F)F)c2)CC1	x	x	x	i	x
Cc1ccc(C(=O)OCc2cc(=O)n3c(C)csc3n2)s1	-6%	i	22µM*	i	-2%
Fc1ccc(C(NCCc2ccc(Cl)cc2)c2nnc(-c3ccccc3Cl)o2)cc1 (stereo not drawn)	x	i	32µM*	i	x
CC1CCCN(S(=O)(=O)c2ccc(NC(=O)CN3C(=O)NC(C)(c4ccccc4)C3=O)cc2)C1 (stereo not drawn)	-6%	i	20%	28µM*	-3%
O=S(=O)(NCC(c1ccco1)S(=O)(=O)c1cccs1)c1ccc(F)c(C(F)(F)F)c1 (stereo not drawn)	x	i	0.89µM*	i	x
SMILES	Mito fusion act	Abeta rescue	TDP-43 yeast inh	FUS yeast rescue	aSyn yeast inh
COc1ccc(C(=O)O/N=C(\C)c2ccccc2)cc1	-5%	i	-12%	i	-30%
Cc1cccc(CS(=O)(=O)c2ncc(Cl)c(C(=O)Nc3c(C)cccc3C)n2)c1	-68%	i	u	u	2%
O=C(O)c1ccc(-c2nc(-c3cccc(C(F)(F)F)c3)cs2)cc1	-2%	i	4%	i	1%
O=C(CNc1ccc(Cl)cc1)c1ccc(Br)cc1	u	i	18%	i	7%
CSc1nn(Cc2ccc(C)cc2)c(N)c1S(=O)(=O)c1ccccc1	x	i	u	i	x
C[C@H]1[C@@H](OC(=O)N2CCOCC2)CC[C@@]23CCCN2C(=O)CCC[C@@H]13	x	x	x	i	x
O=C(CCl)Nc1cn(-c2ccccc2)nc1-c1ccc(F)cc1	-4%	i	8.9µM*	i	4%
S=C(NC1CC1)SCc1ccco1	-3%	i	28µM*	i	7%
CCc1ccc(C2=CC(c3cccc(OC)c3OC)n3c(nc4ccccc43)N2)cc1 (stereo not drawn)	x	i	1%	i	x
c1nc(NCC2CCOC2)c2cc(-c3ccc4c(c3)OCO4)ccc2n1 (stereo not drawn)	x	x	x	i	x
CN(C)[C@@H]1CCN(c2cccc3c2S(=O)(=O)N(C2CC2)CCCO3)C1	x	x	x	i	x
Cc1c(C(=O)Nc2ccc3c(c2)OCCO3)sc2ncnc(N3CCCCC3C)c12 (stereo not drawn)	11µM*	i	16µM*	i	5%
c1ccc(C(Cc2nc(-c3ccncc3)no2)c2ccccc2)cc1	1%	i	35µM*	i	1%
COCCNC(=O)C[C@H]1CC[C@H]2[C@@H](COc3ccc(NC(=O)Nc4cccc(F)c4)cc3C(=O)N2C)O1	x	x	x	i	x
O=C(C1COc2ccccc2O1)N1CCN(c2nc3ccc(F)cc3s2)CC1 (stereo not drawn)	x	u	20µM*	u	x
COc1cc(NC(=O)C(Cc2ccccc2)n2cccc2)cc(OC)c1 (stereo not drawn)	13%	i	20µM*	i	5%
Cc1ccccc1NC1=C(Cl)C(=O)OC1OC(=O)c1ccco1 (stereo not drawn)	-3%	i	-10%	i	3%
c1ccc(NC2=NCCN2CCCC2CCCCC2)cc1	8%	i	0%	i	16µM*
CC1CCCCN1C(=O)c1cccc(NC2=C(Cl)C(=O)N(Cc3ccccc3)C2=O)c1 (stereo not drawn)	u	i	18µM*	i	16%
COc1ccccc1NC(=O)CSc1nc2n[nH]c(C)c2c(=N)n1-c1ccccc1Cl	22µM*	i	-17%	u	12%
COC(=O)[C@]12C[C@H](CC(=O)NCc3cccc4ccccc34)C(=O)N(Cc3ccc4c(c3)OCO4)C1=C[C@H](C(C)C)O[C@@H]2C1CC1	x	x	x	13µM*	x
COc1cc(F)c(C2=CC(=O)C[C@H](c3ccc4c(c3)OCO4)C2)cc1F	11%	i	13µM*	i	-2%
O=C(C1CCN(S(=O)(=O)c2cccc3cccnc23)CC1)N1CCN(c2ccc(Cl)cc2)CC1	15%	i	18%	28µM*	0%
CCN(CC)c1ccc(/C=C(/C#N)c2nc3ccccc3[nH]2)c(OC(C)C)c1	22%	i	13µM*	u	-25%
COC(=O)[C@]12C[C@H](CC(=O)NCc3cccs3)C(=O)N(Cc3ccco3)C1=C[C@H](COCc1ccccc1)O[C@@H]2C	x	x	x	i	x
